# According to the supplement of paper PMC8728848:
# This excerpt belongs to a sample that is enriched for the strongest signals.
# Legend:
# Assay in all cases: glycan array binding signal (z-score within array); higher = stronger binding
# Neu5Ac(a2-6)Gal = conditions: glycan notation: IUPAC condensed, linker removed
# Summary of the method: (§1)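 The binding signal is a Z-score computed within each array. Data were drawn from 3228 arrays in the Consortium for Functional Glycomics database, restricted to those with a known protein sequence. Scores were averaged over arrays of the same protein sequence at different concentrations or buffers, and over linkers, and negative values can be taken as non-binding.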
# [1] = test system: Neu5Ac(a2-6)GlcNAc(b1-4)GlcNAc; conditions: glycan notation: IUPAC condensed, linker removed
# Summary of the method: as §1
# [2] = test system: Neu5Ac(a2-8)Neu5Ac(a2-8)Neu5Ac(a2-3)Gal(b1-4)Glc; conditions: glycan notation: IUPAC condensed, linker removed
# Summary of the method: as §1
# [3] = test system: Neu5Ac(a2-8)Neu5Ac(a2-3)Gal(b1-4)Glc; conditions: glycan notation: IUPAC condensed, linker removed
# Summary of the method: as §1
# [4] = test system: Neu5Ac(a2-8)Neu5Ac(a2-8)Neu5Ac(a2-3)[GalNAc(b1-4)]Gal(b1-4)Glc; conditions: glycan notation: IUPAC condensed, linker removed
# Summary of the method: as §1
# [5] = test system: Neu5Ac(a2-6)GalNAc(b1-4)GlcNAc6S; conditions: glycan notation: IUPAC condensed, linker removed
# Summary of the method: as §1
# Neu5Ac(a2-8)Neu5Ac = conditions: glycan notation: IUPAC condensed, linker removed
# Summary of the method: as §1
# [6] = test system: Neu5Ac9Ac(a2-3)Gal(b1-3)GlcNAc; conditions: glycan notation: IUPAC condensed, linker removed
# Summary of the method: as §1
# [7] = test system: Neu5Ac9Ac(a2-6)Gal(b1-4)GlcNAc; conditions: glycan notation: IUPAC condensed, linker removed
# Summary of the method: as §1
# [8] = test system: Neu5Ac(a2-8)Neu5Ac(a2-3)[GalNAc(b1-4)]Gal(b1-4)Glc; conditions: glycan notation: IUPAC condensed, linker removed
# Summary of the method: as §1
# Neu5Ac(b2-6)GalNAc = conditions: glycan notation: IUPAC condensed, linker removed
# Summary of the method: as §1
# [9] = test system: Neu5Ac(a2-8)Neu5Ac(a2-8)Neu5Ac(a2-8)Neu5Ac(a2-3)[GalNAc(b1-4)]Gal(b1-4)Glc; conditions: glycan notation: IUPAC condensed, linker removed
# Summary of the method: as §1
# Neu5Ac(a2-6)GalNAc = conditions: glycan notation: IUPAC condensed, linker removed
# Summary of the method: as §1
# [10] = test system: Neu5Gc(a2-3)Gal(b1-4)GlcNAc; conditions: glycan notation: IUPAC condensed, linker removed
# Summary of the method: as §1
# [11] = test system: Neu5Ac(a2-8)Neu5Ac(a2-3)Gal(b1-3)GalNAc(b1-4)[Neu5Ac(a2-3)]Gal(b1-4)Glc; conditions: glycan notation: IUPAC condensed, linker removed; mutation: R125K
# Summary of the method: as §1
# [12] = test system: Neu5Ac(a2-8)Neu5Ac(a2-3)Gal(b1-4)GlcNAc; conditions: glycan notation: IUPAC condensed, linker removed; mutation: R125K
# Summary of the method: as §1
# [13] = test system: Neu5Ac9Ac(a2-3)Gal(b1-4)GlcNAc; conditions: glycan notation: IUPAC condensed, linker removed; mutation: R125K
# Summary of the method: as §1
# [14] = test system: Neu5Gc(a2-3)Gal(b1-3)[Fuc(a1-4)]GlcNAc; conditions: glycan notation: IUPAC condensed, linker removed; mutation: R125K
# Summary of the method: as §1
# [15] = test system: Neu5Gc(a2-3)Gal(b1-4)GlcNAc(b1-3)Gal(b1-4)GlcNAc(b1-2)Man(a1-3)[Neu5Gc(a2-3)Gal(b1-4)GlcNAc(b1-3)Gal(b1-4)GlcNAc(b1-2)Man(a1-6)]Man(b1-4)GlcNAc(b1-4)GlcNAc; conditions: glycan notation: IUPAC condensed, linker removed
# Summary of the method: as §1
# [16] = test system: Neu5Ac(a2-8)Neu5Ac(a2-8)Neu5Ac; conditions: glycan notation: IUPAC condensed, linker removed; mutation: D138V, E140I
# Summary of the method: as §1
# Regenerating Gene IV (Homo sapiens), Q9BYZ8, sequence (Q9BYZ8 whole entry, looked up): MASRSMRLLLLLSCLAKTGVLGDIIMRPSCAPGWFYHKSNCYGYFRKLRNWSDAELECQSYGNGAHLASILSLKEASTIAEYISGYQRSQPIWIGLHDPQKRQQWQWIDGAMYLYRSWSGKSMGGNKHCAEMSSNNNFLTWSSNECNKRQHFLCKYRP
# CHI3L1 (Homo sapiens), P36222, sequence (P36222 whole entry): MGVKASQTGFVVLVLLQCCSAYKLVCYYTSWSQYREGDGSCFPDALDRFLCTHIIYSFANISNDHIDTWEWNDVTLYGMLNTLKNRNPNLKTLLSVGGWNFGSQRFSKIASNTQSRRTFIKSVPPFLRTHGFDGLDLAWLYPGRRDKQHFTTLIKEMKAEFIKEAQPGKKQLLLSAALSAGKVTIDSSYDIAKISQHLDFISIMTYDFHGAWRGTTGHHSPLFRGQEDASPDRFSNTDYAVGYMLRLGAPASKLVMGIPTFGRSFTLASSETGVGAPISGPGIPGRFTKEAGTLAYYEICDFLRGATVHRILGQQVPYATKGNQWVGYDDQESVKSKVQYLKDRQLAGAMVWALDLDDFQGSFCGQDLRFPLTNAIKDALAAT
# PILRb (Mus musculus), Q2YSF2, sequence (Q2YSF2 entry or part of it): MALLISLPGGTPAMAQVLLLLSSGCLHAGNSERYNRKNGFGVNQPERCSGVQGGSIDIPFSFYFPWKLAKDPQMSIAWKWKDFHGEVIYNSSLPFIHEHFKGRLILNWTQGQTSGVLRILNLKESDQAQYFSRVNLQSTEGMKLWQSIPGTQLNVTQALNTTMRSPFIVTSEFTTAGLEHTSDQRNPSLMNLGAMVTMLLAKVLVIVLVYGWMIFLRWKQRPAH
# Neurocan (Homo sapiens), O14594, sequence (O14594 other isoform, or with tags, fused parts or gaps): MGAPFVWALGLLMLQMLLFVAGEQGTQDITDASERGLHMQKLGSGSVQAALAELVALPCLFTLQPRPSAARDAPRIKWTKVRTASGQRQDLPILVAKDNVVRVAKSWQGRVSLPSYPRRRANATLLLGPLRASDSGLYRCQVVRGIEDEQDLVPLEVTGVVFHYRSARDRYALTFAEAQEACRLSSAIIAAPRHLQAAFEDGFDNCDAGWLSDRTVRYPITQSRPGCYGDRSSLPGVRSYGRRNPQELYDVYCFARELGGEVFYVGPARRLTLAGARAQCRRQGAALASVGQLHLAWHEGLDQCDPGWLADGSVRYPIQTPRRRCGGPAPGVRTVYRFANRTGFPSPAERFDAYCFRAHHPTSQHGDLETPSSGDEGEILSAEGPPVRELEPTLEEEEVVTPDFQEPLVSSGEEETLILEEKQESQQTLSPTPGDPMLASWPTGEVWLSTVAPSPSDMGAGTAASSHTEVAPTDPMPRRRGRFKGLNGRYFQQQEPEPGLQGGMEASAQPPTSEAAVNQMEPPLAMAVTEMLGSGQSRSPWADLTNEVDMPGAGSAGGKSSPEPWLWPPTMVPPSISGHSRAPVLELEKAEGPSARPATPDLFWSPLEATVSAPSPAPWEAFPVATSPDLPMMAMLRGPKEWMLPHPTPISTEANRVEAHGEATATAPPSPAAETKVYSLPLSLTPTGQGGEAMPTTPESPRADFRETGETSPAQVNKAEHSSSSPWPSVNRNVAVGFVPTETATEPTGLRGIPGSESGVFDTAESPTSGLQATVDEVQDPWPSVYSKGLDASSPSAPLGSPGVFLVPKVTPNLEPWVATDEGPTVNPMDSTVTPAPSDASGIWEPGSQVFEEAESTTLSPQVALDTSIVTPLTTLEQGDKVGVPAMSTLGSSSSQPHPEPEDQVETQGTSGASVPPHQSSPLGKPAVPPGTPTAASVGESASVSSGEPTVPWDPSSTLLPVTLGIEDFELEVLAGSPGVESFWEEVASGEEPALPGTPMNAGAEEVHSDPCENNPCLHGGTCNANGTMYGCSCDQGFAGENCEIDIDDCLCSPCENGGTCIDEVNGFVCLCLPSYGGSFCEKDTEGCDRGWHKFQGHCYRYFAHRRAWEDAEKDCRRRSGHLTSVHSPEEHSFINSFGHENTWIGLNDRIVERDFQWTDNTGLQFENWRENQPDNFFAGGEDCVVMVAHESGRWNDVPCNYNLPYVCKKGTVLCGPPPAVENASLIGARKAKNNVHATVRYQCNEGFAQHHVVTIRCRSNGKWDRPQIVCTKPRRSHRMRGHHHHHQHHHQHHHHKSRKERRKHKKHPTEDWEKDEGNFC
# Avaren (Actinomycete K97), sequence (chain, as listed by the source): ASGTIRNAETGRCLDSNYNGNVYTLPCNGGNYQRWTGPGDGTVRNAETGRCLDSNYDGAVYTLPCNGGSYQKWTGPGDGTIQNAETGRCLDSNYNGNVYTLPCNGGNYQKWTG
# 6RG (Lolium perenne), sequence (chain, as listed by the source): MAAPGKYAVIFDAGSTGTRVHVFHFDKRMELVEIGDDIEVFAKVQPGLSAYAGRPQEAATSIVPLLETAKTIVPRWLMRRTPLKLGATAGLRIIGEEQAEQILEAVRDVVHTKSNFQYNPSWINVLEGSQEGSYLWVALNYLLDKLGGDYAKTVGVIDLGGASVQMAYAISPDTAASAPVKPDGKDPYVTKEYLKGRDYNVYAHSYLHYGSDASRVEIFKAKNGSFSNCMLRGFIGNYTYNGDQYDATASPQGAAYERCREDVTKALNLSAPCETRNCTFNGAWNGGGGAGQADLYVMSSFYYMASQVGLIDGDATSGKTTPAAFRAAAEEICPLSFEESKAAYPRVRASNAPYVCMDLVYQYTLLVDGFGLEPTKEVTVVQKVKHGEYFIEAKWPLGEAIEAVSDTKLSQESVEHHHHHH
# SRLC (Mus musculus), Q8VIF6, sequence (Q8VIF6 other isoform, or with tags, fused parts or gaps): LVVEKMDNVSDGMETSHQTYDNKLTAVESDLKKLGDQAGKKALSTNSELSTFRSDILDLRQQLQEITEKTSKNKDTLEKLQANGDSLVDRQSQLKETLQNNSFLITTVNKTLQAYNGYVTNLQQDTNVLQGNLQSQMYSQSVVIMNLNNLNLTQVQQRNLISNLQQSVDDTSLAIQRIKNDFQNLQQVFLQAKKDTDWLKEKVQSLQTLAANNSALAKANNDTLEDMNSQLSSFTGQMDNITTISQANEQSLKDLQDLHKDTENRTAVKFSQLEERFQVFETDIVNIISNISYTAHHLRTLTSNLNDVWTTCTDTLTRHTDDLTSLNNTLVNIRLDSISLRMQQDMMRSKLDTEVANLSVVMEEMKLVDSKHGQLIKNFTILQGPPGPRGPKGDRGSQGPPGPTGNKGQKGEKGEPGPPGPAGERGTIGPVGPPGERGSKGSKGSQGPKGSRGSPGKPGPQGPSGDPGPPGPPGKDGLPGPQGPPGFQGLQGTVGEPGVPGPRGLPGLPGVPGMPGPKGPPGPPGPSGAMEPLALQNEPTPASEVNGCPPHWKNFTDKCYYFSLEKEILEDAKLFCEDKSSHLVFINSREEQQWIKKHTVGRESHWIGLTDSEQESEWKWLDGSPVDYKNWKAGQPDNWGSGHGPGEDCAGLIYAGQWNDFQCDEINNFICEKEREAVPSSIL
# CHT (Homo sapiens), sequence (chain, as listed by the source): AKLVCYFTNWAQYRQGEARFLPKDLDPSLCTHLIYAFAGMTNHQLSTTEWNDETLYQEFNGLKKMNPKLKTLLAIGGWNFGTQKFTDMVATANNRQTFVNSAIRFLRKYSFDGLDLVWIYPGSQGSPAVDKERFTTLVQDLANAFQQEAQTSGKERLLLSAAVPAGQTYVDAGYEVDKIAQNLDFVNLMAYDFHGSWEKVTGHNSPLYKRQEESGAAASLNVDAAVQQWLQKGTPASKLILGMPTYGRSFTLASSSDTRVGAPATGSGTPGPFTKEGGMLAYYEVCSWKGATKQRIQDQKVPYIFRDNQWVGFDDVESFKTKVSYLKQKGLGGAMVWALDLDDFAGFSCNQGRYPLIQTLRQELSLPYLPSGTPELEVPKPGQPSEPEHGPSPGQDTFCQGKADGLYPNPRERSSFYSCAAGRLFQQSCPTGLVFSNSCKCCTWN
# PILRa (Mus musculus), Q2YSF3, sequence (Q2YSF3 entry or part of it): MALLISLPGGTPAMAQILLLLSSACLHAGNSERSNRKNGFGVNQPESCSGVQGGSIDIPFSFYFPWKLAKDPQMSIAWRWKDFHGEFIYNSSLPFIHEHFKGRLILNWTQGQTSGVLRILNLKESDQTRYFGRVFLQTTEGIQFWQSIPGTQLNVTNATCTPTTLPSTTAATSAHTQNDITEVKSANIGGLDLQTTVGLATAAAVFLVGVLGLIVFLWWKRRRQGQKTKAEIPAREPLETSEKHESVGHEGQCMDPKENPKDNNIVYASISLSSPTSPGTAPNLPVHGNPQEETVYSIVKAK
# 6RG (Lolium perenne), B9U140, sequence (B9U140 entry or part of it): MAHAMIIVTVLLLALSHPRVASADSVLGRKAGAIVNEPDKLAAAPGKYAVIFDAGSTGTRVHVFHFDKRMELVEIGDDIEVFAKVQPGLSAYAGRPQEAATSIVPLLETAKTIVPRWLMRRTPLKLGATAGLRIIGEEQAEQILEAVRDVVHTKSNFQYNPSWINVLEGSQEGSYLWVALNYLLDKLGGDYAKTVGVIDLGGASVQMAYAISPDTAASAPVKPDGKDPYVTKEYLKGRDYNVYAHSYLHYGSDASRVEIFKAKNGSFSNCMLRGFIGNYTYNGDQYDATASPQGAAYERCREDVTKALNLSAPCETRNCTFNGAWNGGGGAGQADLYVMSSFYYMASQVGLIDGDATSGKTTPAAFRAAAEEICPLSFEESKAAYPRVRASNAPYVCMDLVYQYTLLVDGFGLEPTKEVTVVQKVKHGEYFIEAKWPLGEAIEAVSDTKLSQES
substance,measurement,setting,value
"PILRa (Mus musculus), Q2YSF3",glycan array binding signal (z-score),Neu5Ac(a2-6)Gal,2.04
"PILRb (Mus musculus), Q2YSF2",glycan array binding signal (z-score),[1],-0.085
same,glycan array binding signal (z-score),[2],-0.167
"Regenerating Gene IV (Homo sapiens), Q9BYZ8",glycan array binding signal (z-score),Neu5Ac(a2-6)Gal,0.693
same,glycan array binding signal (z-score),[3],0.532
same,glycan array binding signal (z-score),[4],-0.332
"CHI3L1 (Homo sapiens), P36222",glycan array binding signal (z-score),[5],-0.113
same,glycan array binding signal (z-score),[2],-0.11
same,glycan array binding signal (z-score),Neu5Ac(a2-8)Neu5Ac,-0.091
same,glycan array binding signal (z-score),[6],-0.07
MpAFP RI GFP (Marinomonas primoryensis),glycan array binding signal (z-score),[5],-0.16
same,glycan array binding signal (z-score),[6],0.228
same,glycan array binding signal (z-score),[7],-0.772
"SRLC (Mus musculus), Q8VIF6",glycan array binding signal (z-score),[3],-0.188
"HARE (Homo sapiens), Q8WWQ8",glycan array binding signal (z-score),Neu5Ac(a2-6)Gal,-0.26
Avaren (Actinomycete K97),glycan array binding signal (z-score),[8],-0.117
same,glycan array binding signal (z-score),Neu5Ac(b2-6)GalNAc,-0.14
"C3b (Homo sapiens), P01024",glycan array binding signal (z-score),[9],-0.102
6RG (Lolium perenne),glycan array binding signal (z-score),Neu5Ac(a2-8)Neu5Ac,-0.273
"Neurocan (Homo sapiens), O14594",glycan array binding signal (z-score),Neu5Ac(a2-6)GalNAc,0.364
same,glycan array binding signal (z-score),[10],-0.18
"6RG (Lolium perenne), B9U140",glycan array binding signal (z-score),[7],2.52
"Siglec-8 (Homo sapiens), Q9NYZ4",glycan array binding signal (z-score),[11],-0.164
same,glycan array binding signal (z-score),[12],-0.473
same,glycan array binding signal (z-score),Neu5Ac(a2-8)Neu5Ac,0.014
same,glycan array binding signal (z-score),[6],-0.078
same,glycan array binding signal (z-score),[13],-0.109
same,glycan array binding signal (z-score),[14],-0.465
same,glycan array binding signal (z-score),[15],0.025
same,glycan array binding signal (z-score),[10]; mutation: R125K,-0.109
CHT (Homo sapiens),glycan array binding signal (z-score),[16],-0.166
